# A number with no mark means an inactive call. No rule for the calls is given here.
# Experiments:
# Assay in all cases: primary screen, binary call; higher = more effect of the substance
# Factor Xa = Factor Xa (bovine, UniProt P00743); parameters: screenings were carried out in duplicate in one independent experiment; conditions: 200 µM
# Experimental: Protease inhibitory assays were performed in transparent microtiter plates in a final volume of 200 µL with the use of chromogenic substrates. The reaction rates in the absence and in the presence of the inhibitor were measured; screenings were carried out in duplicate in one independent experiment and Ki values were determined in triplicate in two independent experiments.
# 5-HT6 receptor = 5-HT6 receptor (human, UniProt P50406); parameters: hit call from the mean of at least two separate experiments; conditions: 10 µM
# Chain of 5-HT6 receptor (P50406 whole entry, looked up): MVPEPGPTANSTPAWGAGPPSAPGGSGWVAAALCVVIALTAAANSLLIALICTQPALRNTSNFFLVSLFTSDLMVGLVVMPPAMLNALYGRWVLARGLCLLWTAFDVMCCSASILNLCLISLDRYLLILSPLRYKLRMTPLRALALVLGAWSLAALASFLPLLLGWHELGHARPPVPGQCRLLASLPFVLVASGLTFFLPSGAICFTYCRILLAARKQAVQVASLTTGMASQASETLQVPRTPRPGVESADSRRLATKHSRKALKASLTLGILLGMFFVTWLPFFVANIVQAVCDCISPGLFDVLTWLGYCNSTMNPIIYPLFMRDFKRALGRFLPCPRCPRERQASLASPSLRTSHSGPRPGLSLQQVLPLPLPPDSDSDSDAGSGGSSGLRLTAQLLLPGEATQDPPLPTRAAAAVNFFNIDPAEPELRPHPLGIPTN
# 5-HT7b receptor = 5-HT7b receptor (human, UniProt P34969); parameters: hit call from the mean of at least two separate experiments; conditions: 10 µM
# Chain of 5-HT7b receptor (P34969 whole entry, looked up): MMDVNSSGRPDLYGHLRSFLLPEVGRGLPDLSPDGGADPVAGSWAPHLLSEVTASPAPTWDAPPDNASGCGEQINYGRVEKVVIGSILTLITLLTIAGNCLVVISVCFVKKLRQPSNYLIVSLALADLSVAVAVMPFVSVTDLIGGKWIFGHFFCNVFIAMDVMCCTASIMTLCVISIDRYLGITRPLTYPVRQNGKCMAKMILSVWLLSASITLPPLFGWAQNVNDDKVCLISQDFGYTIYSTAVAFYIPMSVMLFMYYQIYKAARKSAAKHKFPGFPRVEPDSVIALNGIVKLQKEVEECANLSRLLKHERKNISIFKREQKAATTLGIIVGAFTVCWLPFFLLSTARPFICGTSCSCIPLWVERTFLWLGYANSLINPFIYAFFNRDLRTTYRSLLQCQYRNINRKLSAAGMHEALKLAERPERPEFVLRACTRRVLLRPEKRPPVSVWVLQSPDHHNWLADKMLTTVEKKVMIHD
# Chain of Factor Xa (P00743 41-180 limits assumed): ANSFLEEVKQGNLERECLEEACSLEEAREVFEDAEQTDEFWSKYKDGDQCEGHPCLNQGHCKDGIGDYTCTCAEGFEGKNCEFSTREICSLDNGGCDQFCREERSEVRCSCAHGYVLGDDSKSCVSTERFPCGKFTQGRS
# Chain of Factor Xa (P00743 234-492 limits assumed): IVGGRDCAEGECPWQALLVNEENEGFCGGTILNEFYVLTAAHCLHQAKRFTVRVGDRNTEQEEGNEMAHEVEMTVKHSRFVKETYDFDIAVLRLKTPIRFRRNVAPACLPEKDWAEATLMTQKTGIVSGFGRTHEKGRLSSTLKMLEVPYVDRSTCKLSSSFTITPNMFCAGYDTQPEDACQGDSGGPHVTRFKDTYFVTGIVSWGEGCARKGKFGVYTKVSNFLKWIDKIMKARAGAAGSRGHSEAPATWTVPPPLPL
Structure (SMILES),Factor Xa (Factor Xa),5-HT6 (5-HT6 receptor),5-HT7 (5-HT7b receptor)
c1ccc2c(N3CCNCC3)ccnc2c1,0,1 (active),0
N#Cc1ccc2ncsc2c1,0,0,0
O=C(NC1CC1)c1ccccc1O,0,0,0
Clc1ccc2nnnn2n1,0,0,0
Cn1c(CO)nc2ccccc21,0,0,0
COc1ccccc1N1CCNCC1,0,1 (active),1 (active)
O=c1ccc2c([nH]1)CCCC2,0,0,0
CCc1nccn1CC(=O)O,0,0,0
O=C(O)c1cnc(-c2ccccc2)s1,0,0,0
Oc1ccccc1N1CCCCC1,1 (active),1 (active),0
O=C(O)C1CCCN(C(=O)N2CCCC2)C1 (stereo not drawn),0,0,0
NCC1(c2ccccc2)CCOCC1,0,0,0
COc1ccc(CN2CCNCC2)cc1F,0,0,0
CC1C(=O)NC(=O)N1c1ccc(Cl)cc1 (stereo not drawn),0,0,0
O=C1CCCc2occc21,0,0,0
O=C(CN1CCNCC1)c1ccccc1,0,0,0
Cc1nc(-c2ccccc2)cs1,0,1 (active),0

# From publication PMC8159961, “Exploring protein hotspots by optimized fragment pharmacophores” (Nature Communications, 2021)
